Where “and” joins values, the source holds several entries; their conditions need not be identical. Equal values may be shown once. Results filed as inconclusive are left out. Where a structure was tested more than once in an assay, its records may differ in their call. Calls of active or inactive are those of the source. Unless noted, calls come from the whole dose curve; as a rule, active = well fitted curve in the direction sought with a large enough effect in the repeat runs; inconclusive = weak or mixed curves; inactive = no such curve, though single readings can be large; an effect the other way counts as inactive or inconclusive.
What was measured:
[1] = qHTS assay for small molecule agonists of the p53 signaling pathway (AID 651631; calls by dose curve; note: nearly all actives have a fitted effect of over 15% in size; note: potency is the fitted concentration of half-maximal effect)
In short: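 We treat p53RE-bla HCT-116 cells with compounds for 16 h at 37 °C, add LiveBLAzer B/G FRET substrate for 2 h at room temperature, and measure fluorescence intensity.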

[2] = qHTS assay for small molecules that induce genotoxicity in human embryonic kidney cells expressing luciferase-tagged ATAD5 (AID 651632); note: nearly all actives have a fitted effect of over 15% in size
In short: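 HEK293T cells carrying a luciferase reporter tagged to ATAD5 were exposed to compound or DMSO vehicle for 16 hr at 37C, 5% CO2. Amplite was added, and after 30 min at room temperature luciferase activity was read as a marker of ATAD5 induction.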

[3] = qHTS assay for small molecule agonists of the p53 signaling pathway - cell viability (AID 651633; calls by dose curve; note: nearly all actives have a fitted effect of over 30% in size; note: potency is the fitted concentration of half-maximal effect)
In short: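 p53RE-bla cells, seeded at 4,000 per well and rested 5 h at 37 C/5% CO2, received compounds in DMSO for 16 h at 37 C. CellTiter-Glo was then added, and luminescence was read after 30 min at room temperature to gauge cytotoxicity.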

[4] = qHTS assay for small molecules that induce genotoxicity in human embryonic kidney cells expressing luciferase-tagged ATAD5 - cell viability (AID 651634; calls by dose curve; note: nearly all actives have a fitted effect of over 25% in size; note: potency is the fitted concentration of half-maximal effect)
In short: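 HEK293T cells expressing luciferase-tagged ATAD5 were exposed to compound or DMSO for 15.5 hr at 37C, 5% CO2. Viability was then read as live-cell protease activity by CellTiter-Fluor fluorescence after 30 min at 37C.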

[5] = qHTS assay for small molecule disruptors of the mitochondrial membrane potential - cell viability (AID 720634; calls by dose curve; note: nearly all actives have a fitted effect of over 20% in size; note: potency is the fitted concentration of half-maximal effect)
In short: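 HepG2 cells seeded overnight at 37 C, then exposed to compound or DMSO for 1 hr at 37 C, 5% CO2. m-MPI dye added, then CellTiter-Glo for 30 min at room temperature; viability read as ATP luminescence.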

[6] = qHTS assay to test for compound auto fluorescence at 590 nm (red) in HepG2 cells (AID 720674)
In short: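 Compound auto-fluorescence is scored relative to Rose Bengal sodium, measured at 540/590 nm in live HepG2 cultures after 1 hr compound contact (37 C, 5% CO2).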

[7] = qHTS assay to test for compound auto fluorescence at 535 nm (green) in HepG2 cells (AID 720675)
[8] = qHTS assay to test for compound auto fluorescence at 460 nm (blue) in HEK293 cells (AID 720678)
In short: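 Intrinsic compound fluorescence is recorded in live HEK293 cultures after overnight incubation at 37C, 5% CO2, using excitation 405 nm and emission 460 nm. Values are referenced to triamterene.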

[9] = qHTS assay to test for compound auto fluorescence at 590 nm (red) in HEK293 cells (AID 720679)
In short: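 Red autofluorescence, HEK293 cells: 2,000 cells/well; attach 4-5 hr 37C; add 23 nL cpd or DMSO; incubate o/n 37C 5% CO2; read Ex540/Em590; Rose Bengal sodium reference.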

[10] = qHTS assay to test for compound auto fluorescence at 535 nm (green) in HEK293 cells (AID 720680)
[11] = qHTS assay to test for compound auto fluorescence at 460 nm (blue) in HEK293 cell free culture (AID 720681)
In short: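 Test compounds were pinned into cell-free culture medium (DMEM with 10% FBS) and fluorescence was read directly at Ex/Em 405/460 nm. Signals were expressed as fluorescence equivalents of triamterene, with DMSO vehicle as control.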

[12] = qHTS assay to test for compound auto fluorescence at 535 nm (green) in HEK293 cell free culture (AID 720682)
In short: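 Green-channel intensity (Ex/Em 485/535 nm) was recorded from compound-treated wells containing only DMEM with 10% FBS. Fluorescein provided the equivalency standard.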

[13] = qHTS assay to test for compound auto fluorescence at 590 nm (red) in HEK293 cell free culture (AID 720683)
In short: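 Tox21 10K library compounds were pinned into cell-free DMEM with 10% FBS and fluorescence was read at excitation 540 nm. Activity is expressed as Rose Bengal sodium equivalency.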

[14] = qHTS assay to test for compound auto fluorescence at 590 nm (red) in HepG2 cell free culture (AID 720684)
In short: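 Measured in medium alone (MEM containing 10% FBS) following pintool addition of compound; emission at 590 nm with 540 nm excitation, referenced to Rose Bengal sodium.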

[15] = qHTS assay to test for compound auto fluorescence at 460 nm (blue) in HepG2 cell free culture (AID 720685)
In short: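 Compound (23 nL) or DMSO pinned into cell-free MEM with 10% FBS; blue fluorescence read at 405/460 nm excitation/emission, expressed as auto-fluorescence equivalency to triamterene.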

[16] = qHTS assay to test for compound auto fluorescence at 535 nm (green) in HepG2 cell free culture (AID 720686)
[17] = qHTS assay to test for compound auto fluorescence at 460 nm (blue) in HepG2 cells (AID 720687)
In short: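 Cells (2,000/well in MEM with 10% FBS) attached overnight at 37 C, then were exposed to compound or DMSO for 1 hr at 37 C, 5% CO2. Fluorescence read at Ex/Em 405/460 nm, expressed as triamterene-equivalent signal.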

[18] = biological target: Glucocorticoid receptor (Homo sapiens) (UniProt P04150); assay: qHTS assay to identify small molecule agonists of the glucocorticoid receptor (GR) signaling pathway (AID 720691; active = well fitted activation curve with a large enough effect in the signal ratio in the repeat runs, not every such curve was filed as active; the % refers to the signal ratio)
Chain of Glucocorticoid receptor (Homo sapiens) (P04150 whole entry, looked up): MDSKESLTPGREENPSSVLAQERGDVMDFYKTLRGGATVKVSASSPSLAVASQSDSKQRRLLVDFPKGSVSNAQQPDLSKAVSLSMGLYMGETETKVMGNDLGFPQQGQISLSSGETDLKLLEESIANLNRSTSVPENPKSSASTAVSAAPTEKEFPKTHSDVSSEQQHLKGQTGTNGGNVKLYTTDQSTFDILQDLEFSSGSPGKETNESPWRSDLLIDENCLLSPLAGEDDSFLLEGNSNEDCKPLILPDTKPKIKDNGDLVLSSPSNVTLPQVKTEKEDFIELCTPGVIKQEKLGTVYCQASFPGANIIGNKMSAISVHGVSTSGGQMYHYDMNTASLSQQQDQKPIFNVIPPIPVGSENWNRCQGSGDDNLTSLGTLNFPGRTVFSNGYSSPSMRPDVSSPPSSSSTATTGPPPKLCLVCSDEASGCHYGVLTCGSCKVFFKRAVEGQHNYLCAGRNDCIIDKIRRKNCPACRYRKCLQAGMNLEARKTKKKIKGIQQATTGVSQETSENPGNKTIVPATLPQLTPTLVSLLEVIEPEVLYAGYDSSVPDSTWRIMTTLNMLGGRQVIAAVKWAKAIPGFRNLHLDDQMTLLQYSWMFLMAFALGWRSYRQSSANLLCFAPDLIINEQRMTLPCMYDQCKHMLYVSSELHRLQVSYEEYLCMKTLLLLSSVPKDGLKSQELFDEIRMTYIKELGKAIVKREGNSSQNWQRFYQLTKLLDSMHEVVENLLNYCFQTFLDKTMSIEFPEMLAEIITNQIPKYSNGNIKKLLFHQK
In short: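 GR-bla HeLa cells (beta-lactamase reporter under glucocorticoid response element) were plated 4 h at 37 C/5% CO2, given compounds in DMSO, and incubated 18 h at 37 C. LiveBLAzer B/G FRET substrate was added for 2 h at room temperature, then fluorescence intensity read.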

[19] = biological target: Glucocorticoid receptor (Homo sapiens) (UniProt P04150); assay: qHTS assay to identify small molecule antagonists of the glucocorticoid receptor (GR) signaling pathway (AID 720692; active = well fitted inhibition curve with a large enough effect in the signal ratio in the repeat runs, not every such curve was filed as active; the % refers to the signal ratio; note: potency is the fitted concentration of half-maximal effect)
In short: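 GR-bla HeLa cells (beta-lactamase reporter under glucocorticoid response element) were pre-plated 4 h at 37 C, treated with compounds plus 5 nM dexamethasone (final) for 18 h, then read by LiveBLAzer B/G FRET fluorescence after 2 h.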

[20] = qHTS assay for small molecule disruptors of the mitochondrial membrane potential (AID 720635); note: potency is the fitted concentration of half-maximal effect
In short: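 HepG2 cells (2,000/well) attached overnight at 37C, then took compound for 1 hr at 37C, 5% CO2. Mito-MPS dye was added for 30 min; fluorescence was read at 490/535 nm (monomers) and 540/590 nm (aggregates).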

Measured: Potency

C=CCC1([C@H](C)CCC)C(=O)NC(=O)NC1=O
not listed: [20]
inactive: all other assays above

COC1=CC(=O)O[C@@H](CCc2ccccc2)C1
not listed: [20]
inactive: all other assays above

COc1cc(CC(C)N)cc2c1OCO2 (centres undefined)
not listed: [20]
inactive: all other assays above

COC(=O)C(Cl)C(=O)OC
inactive: all assays above

COc1c(C(C)(C)C)cc([N+](=O)[O-])c(C)c1[N+](=O)[O-]
not listed: [20]
inactive: all other assays above

ClC=C(Cl)Cl
not listed: [8] | [11] | [18] | [19]
inactive: all other assays above

c1ccoc1
not listed: [8] | [9]
inactive: all other assays above

CNC(C)Cc1ccccc1OC (centres undefined)
not listed: [18]
inactive: all other assays above

O=C(CBr)OCc1ccccc1
not listed: [20]
inactive: all other assays above

CCOP(=O)(OCC)SCCSCC
not listed: [11] | [18] | [19]
inactive: all other assays above

Nc1ccc(N=Nc2ccc(-c3ccc(N=Nc4c(S(=O)(=O)O)cc5cc(S(=O)(=O)O)c(N=Nc6ccccc6)c(O)c5c4N)cc3)cc2)c(N)c1
active: [20] 6.24 µM
not listed: [16] | [19]
inactive: all other assays above

CCOP(=O)(OCC)O/C(=C/Cl)c1ccc(Cl)cc1Cl
active: [19] 49 µM
not listed: [20]
inactive: all other assays above

C=CC(C)=O
not listed: [8] | [9] | [13] | [19]
inactive: all other assays above

IC(I)=C(I)I
active: [1] 12.2 µM | [3] 48.6 µM | [4] 27.3 µM | [20] 4.33 µM
not listed: [8] | [9] | [18] | [19]
inactive: all other assays above

Nc1nc(=S)[nH][nH]1
not listed: [19]
inactive: all other assays above

CCCCCCC#N
not listed: [16] | [18] | [19] | [20]
inactive: all other assays above

CCBr
not listed: [19]
inactive: all other assays above

C[N+](C)(C)CCCl
not listed: [19] | [20]
inactive: all other assays above

Cc1ccc2ccccc2c1
not listed: [11] | [16] | [18] | [19]
inactive: all other assays above

Cc1cc(=O)[nH]o1
inactive: all assays above

O=NN1CCCCCC1
not listed: [8] | [9] | [19]
inactive: all other assays above

CC[C@H]1C[C@H]2[C@@H]3CCC4=CC(=O)CC[C@@H]4[C@H]3CC[C@]2(C)[C@H]1O
not listed: [18] | [19] | [20]
inactive: all other assays above

c1ccc(CN2CCNCC2)cc1
not listed: [20]
inactive: all other assays above

CCOP(=S)(OCC)Oc1nc(Cl)c(Cl)cc1Cl
54.6 µM (active) and inactive: [3]
active: [5] 6.87 µM | [20] 13.7 µM and 30.6 µM
inactive: all other assays above

Cc1ccc(N)cc1C
not listed: [18] | [19] | [20]
inactive: all other assays above

O=[N+]([O-])c1ccccc1CCl
not listed: [16]
inactive: all other assays above

II
active: [20] 19.3 µM
not listed: [13] | [16]
inactive: all other assays above

Cn1cc[n+](C)c1 (tested in a mixture with another compound)
not listed: [9] | [18] | [19]
inactive: all other assays above

[O-][Cl+]O
not listed: [8]
inactive: all other assays above

CC(Cl)Cl
not listed: [16] | [19] | [20]
inactive: all other assays above

CC1CC(CC2CCC(N)C(C)C2)CCC1N (centres undefined)
not listed: [13]
inactive: all other assays above

COC(N)=O
not listed: [13] | [16]
inactive: all other assays above

Reference: PubChem BioAssay (Tox21)
